Assay in all cases: NCI-60 one-dose screen, 48 h (100 = growth as untreated, 0 = no growth, -100 = all killed)
Holding throughout (settings): 10 µM unless noted

Experiment [1] has as its system HT29 colon.
Experiment [2] relates to SNB-75 CNS.
Experiment [3] deals with SNB-19 CNS.
Experiment [4] relates to U251 CNS.
Experiment [5] concerns PC-3 prostate.
In experiment [6] the test system is SK-MEL-5 melanoma.
Experiment [7] has as its system UACC-62 melanoma.
The subject of experiment [8] is LOX IMVI melanoma.
The test system of experiment [9] is SK-MEL-28 melanoma.
Experiment [10] concerns SK-MEL-2 melanoma.
The test system of experiment [11] is EKVX NSCLC.
In experiment [12] the test system is SN12C renal.
The subject of experiment [13] is UO-31 renal.
For experiment [14], the system named is TK-10 renal.
For experiment [15], the system named is ACHN renal.
In experiment [16] the test system is CAKI-1 renal.
The test system of experiment [17] is A498 renal.
For experiment [18], the system named is CCRF-CEM leukemia.
Experiment [19] concerns MOLT-4 leukemia.

About 83,000 compounds went through this panel and 20% of them were active in at least one assay; those are over-represented in the sample as a whole.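 For each line, cells grew in 96-well plates with the test compound present at a single concentration for 48 hours.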 Values without a mark were called inactive. The source made the active and inactive calls. Rule for the calls: active = growth percent below 10; inactive = the rest.

Regarding `COc1ccc(C2C(C#N)=C(N)Oc3c2sc2c(Br)cccc32)cc1` (configuration not stated), the growth in experiment [1] is 5% (active); in [2], 11.3%; in experiment [3], 44.8%; in [4], 20.4%; in [5], 25.5%; in [6], 29.3%. Besides, the growth in experiment [7] is 10.6%; in experiment [8] it was 29.2%; in experiment [9], 59.5%; in experiment [10], 10.9%; in experiment [11], 46.2%; in experiment [12] it was 37.3%. Besides, the growth is 35.9% in [13]; 50.2% in [14]; 54% in experiment [15]; 35.9% in experiment [16]; 27% in [17]; 12.5% in experiment [18]. For the same compound, the growth in experiment [19] is 12.1%.

On to `Nc1c(C(=O)O)cc(Cl)cc1[N+](=O)[O-]`, for which the growth in experiment [1] is 97.7%; in experiment [2] it was 89.8%; in experiment [3], 112%; in experiment [5], 80.8%; in experiment [6], 103%; in experiment [7], 96.4%. Moreover, the growth in [8] was 100%; in experiment [9] it was 109%; in experiment [10] it was 110%; in [11], 103%; in experiment [12] it was 93.9%; in experiment [13], 79.3%. The growth in experiment [14] was 118%; in experiment [15] it was 96.5%; in experiment [16], 111%; in [17], 100%; in [18] it was 78.6%; in experiment [19] it was 94.2%.

Turning to `O=C(Nc1cccc(NC(=O)C2CCCCC2)c1)c1ccccn1`, the growth in [1] is 90.4%; in experiment [2] it was 87%; in experiment [3] it was 111%; in experiment [4] it was 109%; in experiment [5], 104%; in experiment [7], 96.8%. Besides, the growth was 90.6% in experiment [8]; 103% in experiment [9]; 100% in [10]; 92% in [11]; 102% in [12]; 88.7% in [13]. The growth was 112% in [14]; 103% in experiment [15]; 94.9% in experiment [16]; 96.1% in experiment [17]; 106% in [18]; 91.3% in experiment [19].

Regarding `CCCC(O)Cn1ncc(C(=O)OCC)c1NC(=O)NCc1cccc(F)c1` (configuration not stated), the growth in [1] is 88.8%; in [2], 93.6%; in [3], 102%; in experiment [5] it was 83.6%; in experiment [6], 101%; in experiment [7] it was 97.1%. The growth in [8] was 92.7%; in experiment [9] it was 97.8%; in experiment [10], 90.7%; in experiment [11] it was 97.8%; in experiment [12] it was 99.8%; in experiment [13], 79.3%. Further, the growth in experiment [14] is 87.5%; in [15], 96.6%; in [16], 84.6%; in experiment [17] it was 108%; in experiment [18], 90.1%; in experiment [19], 70.6%.

Turning to `CCCCCCCCCCCCCCCCCCOc1ccccc1CC(=O)OCC[N+]1(C)CCOCC1`, the growth is 47.9% in experiment [1]; 19.7% in experiment [2]; 54.4% in experiment [3]; 30.1% in [4]; 41.1% in [5]; 79.8% in [6]. In addition, the growth was 60.8% in experiment [7]; 55.9% in experiment [8]; 85.7% in experiment [9]; 91.5% in experiment [10]; 86.7% in experiment [11]; 31.4% in [12]. For the same compound, the growth in experiment [13] is 67.9%; in [14], 43.5%; in experiment [15] it was 89.6%; in experiment [16] it was 49.1%; in experiment [17], 64.1%; in [18], 30.1%.

In the case of `Nc1c(C(=O)Nc2cccc3ncccc23)sc2nc3c(cc12)C(=O)CCC3`, the growth in experiment [1] is 35.9%; in experiment [2] it was 43.7%; in experiment [3], 38%; in [4], 57.5%; in experiment [5], 35.1%; in experiment [6], 30.3%. Further, the growth in experiment [7] is 17.8%; in experiment [8], 55%; in experiment [9], 49%; in experiment [10], 36.3%; in experiment [11], 58.6%; in experiment [12], 60.8%. For the same compound, the growth in [13] was 58.3%; in experiment [14], 76.8%; in experiment [15], 52%; in experiment [16], 58.8%; in experiment [17] it was 4.53% (active); in experiment [18] it was 30.5%. In addition, the growth in [19] was 66.6%.

Regarding `Cc1cc(C(=O)Nc2cc(Nc3ncccc3-c3ncnc4nc[nH]c34)ccc2F)cc(C(F)(F)F)c1`, the growth in experiment [1] was 20.8%; in experiment [2], 59.4%; in experiment [3] it was 74.4%; in experiment [4] it was 57.3%; in [5] it was 72.2%; in [6], 29.2%. In addition, the growth in [7] is -2.36% (active); in [8] it was 1.22% (active); in experiment [9], 10.3%; in experiment [10], 6.72% (active); in [11] it was 67.1%; in experiment [12], 55.7%. Further, the growth was 94.1% in experiment [13]; 68% in experiment [14]; 45.1% in experiment [15]; 15.4% in [16]; -26.9% (active) in experiment [17]; 62.3% in [18]. For the same compound, the growth in experiment [19] was 47.2%.

As for `Cn1cc(/C=C2/C(=O)Nc3ccccc32)c2ccccc21`, the growth in [1] was 95.4%; in [2] it was 99.3%; in experiment [3], 102%; in experiment [4], 78.3%; in experiment [5], 90.2%; in experiment [6] it was 79.2%. Besides, the growth was 107% in experiment [7]; 92.1% in experiment [8]; 101% in experiment [9]; 101% in experiment [10]; 78.2% in experiment [11]; 85.7% in experiment [12]. Besides, the growth in [13] was 57.9%; in experiment [14], 119%; in experiment [15], 83.3%; in experiment [16], 64.8%; in experiment [17], 118%; in [18], 90%. Besides, in [19], the growth was 82.4%.

For `CS(=O)(=O)Nc1cncc(-c2ccc3ncnc(Nc4ccc(F)c(Cl)c4)c3c2)c1`, the growth is 20.7% in experiment [1]; 42.9% in experiment [3]; 8.79% (active) in experiment [4]; 34.5% in experiment [5]; -50.1% (active) in experiment [6]; 34.6% in experiment [7]. Besides, the growth in [8] is 28.3%; in [9], 42.7%; in experiment [10] it was 8.23% (active); in experiment [11], 0.905% (active); in experiment [12], 33.9%; in [13], 38.1%. For the same compound, the growth in experiment [14] is -2.22% (active); in experiment [15] it was 32.3%; in [16], 44.7%; in [17] it was -7.33% (active); in [18] it was 11.8%; in experiment [19], -22.8% (active).

Regarding `C[C@H]1[C@H](C)CC[C@]2(C(=O)O)CC[C@]3(C)C(=CC[C@@H]4[C@@]5(C)C[C@@H](Cc6cn([C@@H]7O[C@H](CO)[C@@H](O)[C@H](O)[C@H]7O)nn6)[C@H](O)C(C)(C)[C@@H]5CC[C@]43C)[C@H]12`, the growth in [1] was 98.4%; in experiment [2], 88%; in experiment [3] it was 98.8%; in experiment [4], 92.9%; in experiment [5] it was 89.8%; in [7], 98.4%. Also, the growth in experiment [8] is 99%; in experiment [9], 101%; in [10], 99.9%; in experiment [11] it was 96.8%; in experiment [12] it was 97.1%; in experiment [13], 91.8%. In addition, the growth in experiment [14] was 89.2%; in [15] it was 99.2%; in [16], 97.2%; in experiment [17] it was 80.7%; in [18] it was 99.3%; in experiment [19], 94.2%.

`O=C(CSc1nc2ccc([N+](=O)[O-])cc2[nH]1)Nc1cccc([N+](=O)[O-])c1`: the growth was 57.6% in [1]; 49.5% in [2]; 64.2% in experiment [3]; 41.5% in experiment [4]; 19.7% in [6]; 21.1% in experiment [7]. Moreover, the growth is 57.8% in experiment [8]; 55.7% in [9]; 49.2% in experiment [10]; 48.8% in experiment [11]; 49.6% in [12]; 33.4% in [13]. The growth was 69.5% in experiment [14]; 62.5% in experiment [15]; 41.2% in experiment [16]; 31.7% in experiment [17]; 40.8% in [18]; 43.6% in [19].

For the origin of these results see PubChem BioAssay (NCI).
